Measurements reported in the supplement of paper PMC12632987.

target: GABARAPL2, P60520; test: median log2 fold change of GCK-ALFA target abundance (FLAG IP / Myc IP barcode read proportion) (log2 ratio); each designed protein is fused to an ALFA-tag nanobody in HEK293 cells to bring the named protein to FLAG-tagged glucokinase (GCK); Myc marks an untargeted standard; higher = target protein stabilised (more abundant); conditions: target protein: 3xFLAG-MCP-GCK-ALFA reporter; HEK293 landing pad (RPLP)
Sequence (P60520 whole entry, the tested form may be a part): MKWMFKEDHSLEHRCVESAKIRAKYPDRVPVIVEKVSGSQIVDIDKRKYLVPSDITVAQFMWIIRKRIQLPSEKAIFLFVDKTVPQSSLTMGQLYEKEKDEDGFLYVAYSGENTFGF
In short: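 Sequencing of reverse-transcribed, amplified circular RNA barcodes from anti-FLAG and anti-Myc immunoprecipitates provided the readout for an ALFA-nanobody-fused binder library recombined into HEK293 landing-pad cells. Those cells were induced with 2 μg mL^−1 doxycycline, transfected with a plasmid expressing a FLAG-tagged target and a Myc-tagged standard, and lysed after 48 h. Target abundance is the per-binder median log2 ratio of FLAG to Myc barcode read proportions. Only barcodes at a proportion of ≥10^−7 in both replicates and binders with ≥3 barcodes per replicate were kept, with a 10^−6 pseudocount added before the two replicates were pooled.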

| Binder | median log2 fold change |
| --- | --- |
| GBRAPL2_175_7340 (protein) SAYEALLKEIIKLLLELSEKANDEVSDLLDAAAAVLETDGLAAAGRAAALVAEASKEAADNPQLQAALAKLAAALKALAAGAAPEEVEKLLKEAKAITKK | 0.217 |
| GBRAPL2_175_7334 (protein) SALDELLARLAALLDELSERADDETADLLDAAMALLELEGAAAAARVAELLREAAELAADNPRLRAALEELARAAALIAEGAAPEEVQAELDRAAALLAE | 0.086 |
| GBRAPL2_151_7325 (protein) SELDELLKKLKELLERLEKLVKEAAKEKPEYETTLETLVGGAEADLLLAEEAENDEEKRRHLKEAAELIRDAAEEIAKITGKEEAKKLAEEAKKLLKELE | 0.129 |
| GBRAPL2_53_7350 (protein) MYVIEIAHPDKETLAKAIEAIFDKLIEAGVEAKITVTLEDGTVIKLEGSLEEQKKKAVALAKETNVLVEIELPDSAKEVVEELEDIALKEGATVSVEKLE | 0.177 |
| GBRAPL2_151_7324 (protein) SELEKLLKELKKLLEELEKLVKEASEKYPEYSIELETLAGGAEADILLAEEAKNDEEKRKYLKRAAELIADAAKLIAEITGDERAKKLAEEAKKILKELE | 0.242 |
| GBRAPL2_53_7355 (protein) MVEIDIGHPDKEVMVKALEEVFDLIEKAGAEVEVIVTKEDGTVIKLTGSVEEIREKVIALAREQPILVTILLKEKNEKLVEEMVDAALKAGATVSVEELP | 0.379 |
| GBRAPL2_53_7349 (protein) MYEVEIAHPDKEVLAAAIEAIFDKIEEAGVEAEVEVTLEDGTVIKLEGPIEEQKEEAVALAKETDVLVTIKLPDEAEELVEELEDIALEKGATVSVEKLE | 0.0915 |
| GBRAPL2_175_7337 (protein) SLEDEVLEALIEALELLSEKADDEVSDLLDAAMALLETDGRAALPRVAELLKKASEEAKDNPELSALLEELAAAAKEFAEGGDLEEILKKAKEIIKKIKA | 0.0611 |
| GBRAPL2_175_7331 (protein) SATEEALKRIAELLERLAERLDGEASDLLLAAAALVEQQGVAAAARAAELVKEAAKLVADDPRLRAALEELAAALKLLAAGAAVEEVQAEIDRAEALLEA | 0.0704 |
| GBRAPL2_175_7335 (protein) SKKEEAIKKLIEALELLAEKANDEVQDLLEAAAAVLELDGESGIEQAAKIVKQAAKDAKDNPELQKLLKELAKALKLLAEGGDIEEVIKKAEKIIKELKK | 0.0436 |
| GBRAPL2_53_7348 (protein) MYVVEIAHPDRDVLAAAIEAVFDLIEEAGVEAEVTVTLEDGTVIKLEGPISEVKERAVALAKETDVLVEIKLPDEAEEVVEELEDIALEKGATVSVEKLE | 0.152 |
| GBRAPL2_43_7342 (protein) MTEIEKKAIEEAREALEEKLDLDGVKEYEEEVEIRKEGDRTIAIVKATSKETGKEYYAVAVYDKNGELLVVVVSSDLERALKAAEDLIELGERDTYVLLP | 0.125 |
| GBRAPL2_175_7330 (protein) SALEELLKRLAELLEELAEKLDDEASDLLLAAAALIEQDGVAAAKRAAELVKEAAKKVKDNPKLQAALEELAAALELIAAGKAPEEVKAELEKAEALLKE | 0.207 |
| GBRAPL2_175_7332 (protein) SAREELVKRLAELALRLAEKADDETEDLLLAAAALLEEGGEENLKRAAELIKEAAKEIKDDERLKKAAAELAEAAELLIAGEDVEKAEEELRKAEELLEK | 0.136 |
| GBRAPL2_53_7345 (protein) MIVVDVAHPDKEVMAEAVEAIFDILEENGVEAKVTVTLEDGTVVELEGPLDEVRKKAVELAKKSEVLVEIELPDSAEETVEKLEDVALEKGATVSVERIP | 0.0792 |
| GBRAPL2_53_7346 (protein) MKKVDIAHPDKEKLAKTLEEIFKILEENGVKAKVTVTTEDGNVIVLEGDLEEIREKTVKLAKETEVLVEIELPDDAEETVEKIIDVALKNGATVSVDGLE | 0.2 |

| Binder | median log2 fold change |
| --- | --- |
| GBRAPL2_175_7327 (protein) SEMEELIKRLVELLLRLAEKLDGLASDLLLAAAALLEEEGVDAAKRAAELVKEAAKEIKDNPKLKAAAEELARALKLIAEGAPPEEVKKELEKAEKLLEE | 0.118 |
| GBRAPL2_175_7333 (protein) SARQELVKRIRDLLLKLAEKADDETQDLLLAAAALLEEGGEENLKRALELVKEAAKEEKNDATLQQAAAELAAALALLIEGKPVEEAQKEIDAAAKLLAK | 0.119 |
| GBRAPL2_53_7351 (protein) MYRVLIGHPDKEVMVKALEKVFEILEEAGVEAKVKVTKEDGTVIELEGPIKEIKEETLKLAKEQPILVEIELPDEAEEVVEKIVDAALEAGATVSVEKVE | 0.157 |
| GBRAPL2_175_7341 (protein) AAYEKLLKEIIELLDELAEKADDEVSDLLEAAAAVLETDGLAGAGRAAKLVAEAAKEAADNPKLQAALKEVAAALKAIADGAAPEEVEKLLKKAKAILKE | 0.142 |
| GBRAPL2_53_7344 (protein) MIEVDIAHPDKEVMAKAVEAVFDILEEAGVEAEVEVTKEDGTVERLRGPLEEVREKAVKLAKETEVLVTIRLPDSAEEVVEKIEDEALKHGATVSVKRLE | 0.23 |
| GBRAPL2_175_7338 (protein) AARAALLARIIELLDELAERADDEVADLLDAAAAVLEEEGEAGAERAARLVAEAAREAADDPRLRAALEAVAAALAALAAGAAPAEVQALLDEAEAILAE | -0.358 |
| GBRAPL2_53_7356 (protein) MLELEIAHPDKEIMAKAVEEIFNLLKEENVEAEVTVTTENGEVIKLTGDIEEIKKKVVELAKKQPILVSIKLPDSAEEVVEKMEDIALELGATVSVSRLE | 0.229 |
| GBRAPL2_151_7323 (protein) SELEKLLKEAKKLLKKLEKLVKEAAKKDPKYETELETLVGGAEADLILAEEAKNDEEKREHLKRAAELIADAAELIAKITGSEEAKKLAEEAKELLKKLE | 0.39 |
| GBRAPL2_53_7353 (protein) MIEVDIAHPDPEVMARALEKIFDIIKEAGQKVTVTVTTEDGTVITLTGDIDTIRAETVALAKQQPILVRIELEEEDEEVAEKVVDAALEEGATVSVERVE | 0.275 |
| GBRAPL2_175_7336 (protein) SLKDEVLAALIEALELLAEKANDEVQDLLEAAMALLEVDGESALPQVAKLLEEAAKEAKDNPELQKLLKELAAAAKEAAEGGDLEEILARAQAIIKEIKA | 0.166 |
| GBRAPL2_175_7329 (protein) SERDELIKRLAELLEKLAEEVDGEASDLLLAAAALLEEEGIEAAKRVAELLKEAAKEIEGNEKLKKAAEALAEAAKLLAEGAPAEEVQKKLEEAEKLLKE | 0.194 |
| GBRAPL2_53_7347 (protein) MIEIDIAHPDKEVMAETLEEIFDVLKKAGVEAKVTVTTENGEVIVLEGDLDEIKEKVVELAKKTNILVTIELPEDAEEVVEEIIDIALEKGAAVSVDGLE | -0.185 |
| GBRAPL2_53_7354 (protein) MIAIEIGHPNKEVMVEALKKVFEIIKKAGEKVEVEVTLEDGTVIKLEGSVEEIEEKVLELAKKQPILVTIYLPEKNEELVEEIEDAALEAGATVSVEELP | 0.166 |
| GBRAPL2_175_7339 (protein) AAYEKLLAEIIELLLEIAEKANDEVSDLLEAAAAVLETDGLAGAERAARLVKEAAEEAKDNPQLQEALKLIAEALKALAAGAAPEEVKKLLDKAKEVLKK | 0.22 |
| GBRAPL2_53_7343 (protein) MIEVDIAHPDKEVMAAAVEAVFDILERAGVEARVTVTKEDGTVVELEGPLEEVRAQAVALAKATEVLVRIELPDEAEEVVEEIEDEALAKGATVSVERIP | 0.199 |
| GBRAPL2_151_7326 (protein) SELERLLEKLKELLEKLEKLVEEAAKKDPSHEIELETLVGGAEADLLLAEEAPNDEEKRRFLKEAAELIKDAAELIAKITGSEEAKKLAEEAREILKELE | 0.164 |
